According to the supplement of paper PMC9694430:
Counter-ions that a name gives are not always drawn.

What was measured:
Assay in all cases: thermal shift delta Tm vs DMSO control; higher = stronger stabilization (binding)
Details in all cases: 12.5 µM; protein concentration 2 µM
[1] = test system: LOC_OS01G01410-cb001
In short: (§1)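 Rice kinase domain constructs were expressed in E. coli, purified, and tested by differential scanning fluorimetry with compound added in DMSO. Each well of a 96-well plate held 19.5 μl of 2 μM kinase in 100 mM potassium phosphate pH 7.5, 150 mM NaCl, 10% glycerol and 5 × SYPRO Orange, and fluorescence was read from 25°C to 95°C at 0.05°C/s. The melting temperature shift is the mean of triplicates, taken against protein with DMSO alone after Boltzmann fitting.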

[2] = test system: LOC_OS01G02750-cb003
In short: as §1

[3] = test system: LOC_OS01G10900-cb004
In short: as §1

[4] = test system: LOC_OS01G13800-cb001
In short: as §1

[5] = test system: LOC_OS01G14860-cb001
In short: as §1

[6] = test system: LOC_OS01G21960-cb002
In short: as §1

[7] = test system: LOC_OS01G39600-cb002
In short: as §1

[8] = test system: LOC_OS01G48390-cb002
In short: as §1

[9] = test system: LOC_OS01G51400-cb002
In short: as §1

[10] = test system: T1, LOC_OS01G52050-cb004
T1 sequence (whole entry): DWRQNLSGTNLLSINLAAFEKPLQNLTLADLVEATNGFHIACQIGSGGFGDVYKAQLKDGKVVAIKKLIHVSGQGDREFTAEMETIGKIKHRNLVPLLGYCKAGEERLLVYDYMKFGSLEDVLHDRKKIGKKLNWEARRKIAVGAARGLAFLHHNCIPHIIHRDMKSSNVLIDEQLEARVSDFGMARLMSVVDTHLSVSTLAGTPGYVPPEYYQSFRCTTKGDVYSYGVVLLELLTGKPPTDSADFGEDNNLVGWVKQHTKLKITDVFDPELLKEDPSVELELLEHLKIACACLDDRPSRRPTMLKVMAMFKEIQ
In short: as §1

[11] = test system: LOC_OS01G57100-cb003
In short: as §1

[12] = test system: LOC_OS01G60330-cb001
In short: as §1

[13] = test system: LOC_OS01G60700-cb002
In short: as §1

[14] = test system: LOC_OS01G63280-cb003
In short: as §1

[15] = test system: LOC_OS01G67340-cb003
In short: as §1

[16] = test system: LOC_OS01G70970-cb002
In short: as §1

[17] = test system: LOC_OS02G07810-cb001
In short: as §1

[18] = test system: LOC_OS02G08530-cb003
In short: as §1

[19] = test system: LOC_OS02G14120-cb001
In short: as §1

[20] = test system: LOC_OS02G17970-cb001
In short: as §1

Row | Compound | thermal shift delta Tm [1] | thermal shift delta Tm [2] | thermal shift delta Tm [3] | thermal shift delta Tm [4] | thermal shift delta Tm [5] | thermal shift delta Tm [6] | thermal shift delta Tm [7] | thermal shift delta Tm [8] | thermal shift delta Tm [9] | thermal shift delta Tm [10] | thermal shift delta Tm [11] | thermal shift delta Tm [12] | thermal shift delta Tm [13] | thermal shift delta Tm [14] | thermal shift delta Tm [15] | thermal shift delta Tm [16] | thermal shift delta Tm [17] | thermal shift delta Tm [18] | thermal shift delta Tm [19] | thermal shift delta Tm [20]
1 | N=C(N)NC(=N)NCCc1ccccc1 [Phenformin HCl] | 0.54 °C | 0.14 °C | 0.3 °C | -0.2 °C | 0.25 °C | 0.77 °C | -0.37 °C | 0.38 °C | 0.25 °C | 0.48 °C | 2.51 °C | 0.5 °C | 0.54 °C | 0.18 °C | -0.23 °C | 0.29 °C | 0.75 °C | -0.63 °C | 1.22 °C | 0.39 °C
2 | Cc1csc(-c2nnc(Nc3ccc(Oc4ncccc4-c4ccnc(N)n4)cc3)c3ccccc23)c1 | 1.65 °C | 0.49 °C | 0.46 °C | 0.28 °C | 0.97 °C | 1.99 °C | 1.72 °C | 1.04 °C | 0.22 °C | 1.54 °C | 2.43 °C | -0.58 °C | 0.56 °C | 14 °C | 0.96 °C | 0.74 °C | 1.36 °C | 4.38 °C | 3.75 °C | 1.17 °C
3 | Nc1ncnc2c1c(-c1cnc3[nH]ccc3c1)nn2C1CCCC1 | 1.35 °C | 1.16 °C | 2.01 °C | 0.12 °C | 1.82 °C | 1.28 °C | 0.43 °C | 2.52 °C | 0.19 °C | 1.48 °C | 1.79 °C | 1.57 °C | 1.17 °C | 4.61 °C | 1.58 °C | 0.76 °C | 1.3 °C | 2.67 °C | 2.04 °C | 0.76 °C
4 | FC(F)c1nc2ccccc2n1-c1nc(N2CCOCC2)nc(N2CCOCC2)n1 | 0.85 °C | 0.92 °C | 0.18 °C | 0.89 °C | -0.06 °C | 0.23 °C | 0.94 °C | 0.8 °C | 0.35 °C | 0.72 °C | 0.81 °C | 1.34 °C | 1.13 °C | 0.27 °C | -0.18 °C | 0.47 °C | 0.59 °C | 0.83 °C | 0.41 °C | 0.88 °C
5 | COC1(c2sc3c(N4CCOCC4)nc(-c4cnc(N)nc4)nc3c2C)COC1 | 1.79 °C | -0.24 °C | 1.43 °C | 0.47 °C | 0.4 °C | 0.39 °C | 0.28 °C | 0 °C | -0.11 °C | 0.03 °C | 0.25 °C | 2.64 °C | 0.38 °C | -0.37 °C | 0.5 °C | 0.89 °C | 0.33 °C | 2.22 °C | 0.63 °C | 0.32 °C
6 | CN1CCC(CNc2ccc3ncc(-c4cccc(OC(F)(F)F)c4)n3n2)CC1 [SGI-1776 free base] | 0.34 °C | 4.11 °C | 3.96 °C | 0.13 °C | 0.51 °C | 2.41 °C | 0.68 °C | 0.82 °C | 0.07 °C | 3.81 °C | 0.83 °C | 0.19 °C | 0.47 °C | 0.98 °C | -0.25 °C | 1.79 °C | 0.42 °C | 2.78 °C | 7.23 °C | -0.26 °C
7 | C[C@@H](Oc1ccc2[nH]nc(/C=C/c3cnn(CCO)c3)c2c1)c1c(Cl)cncc1Cl | 5.27 °C | 7.14 °C | 7 °C | -0.36 °C | 5.34 °C | 3.51 °C | 9.68 °C | 4.56 °C | 0.89 °C | 11.2 °C | 2.21 °C | 7.79 °C | 0.64 °C | 7.65 °C | 12.6 °C | 12.2 °C | 0.37 °C | 5.56 °C | 15 °C | -0.09 °C
8 | CCCCCCCCCCCCCCCCn1cc[n+](Cc2ccccc2)c1C | -2.01 °C | -7.84 °C | -4.55 °C | -6.34 °C | -18.6 °C | -3.32 °C | -5.39 °C | -5.85 °C | -9.26 °C | -3.57 °C | -6.09 °C | 0.5 °C | -2.72 °C | -7.84 °C | -1.74 °C | -4.15 °C | -4.78 °C | -0.96 °C | -1.51 °C | -2.91 °C
9 | C=CCc1ccc(O)c(-c2ccc(O)c(CC=C)c2)c1 [Honokiol] | 0.83 °C | 1.12 °C | 0.85 °C | 0.22 °C | 0.9 °C | 1.38 °C | 1.21 °C | 0.93 °C | 0.36 °C | 1.76 °C | 2.73 °C | 0.73 °C | 1.34 °C | 1.12 °C | 1.09 °C | 0.71 °C | 1.8 °C | 1.59 °C | 0.96 °C | 1.32 °C
